Measured values: PubChem BioAssay (Tox21)
Several values for one entry are separate records, joined by “and”; a condition that tells them apart may be missing. Identical values can stand only once. Records with an inconclusive call do not appear. Activity calls are given as the source filed them. Unless noted, calls follow the shape of the full dose curve.

Legend:
[1] = Nuclear factor erythroid 2-related factor 2/antioxidant responsive element (Nrf2/ARE) small molecule agonists: luciferase reporter gene qHTS assay in human keratinocytes (AID 1919969); also: nearly all actives have a fitted effect of over 35% in size; also: potency is read from the fitted curve at half-maximal effect
[2] = target: Gonadotropin-releasing hormone receptor (Homo sapiens) (UniProt P30968); assay: Human gonadotropin-releasing hormone receptor (GnRHR) small molecule agonists, calcium flux assay in GnRHR-HEK293 cells (AID 1920063); also: nearly all actives have a fitted effect of over 35% in size
Sequence of Gonadotropin-releasing hormone receptor (Homo sapiens) (P30968 whole entry, looked up): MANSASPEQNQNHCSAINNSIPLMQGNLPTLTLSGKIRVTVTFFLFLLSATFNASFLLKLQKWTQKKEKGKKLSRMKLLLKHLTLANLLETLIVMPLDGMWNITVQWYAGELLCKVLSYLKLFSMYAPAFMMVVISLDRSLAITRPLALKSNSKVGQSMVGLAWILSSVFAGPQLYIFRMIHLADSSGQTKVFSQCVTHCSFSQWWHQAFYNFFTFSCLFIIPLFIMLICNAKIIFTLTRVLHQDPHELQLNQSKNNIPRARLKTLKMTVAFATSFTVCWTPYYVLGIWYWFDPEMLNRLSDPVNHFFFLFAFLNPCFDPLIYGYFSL
In short: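 We seeded human GnRHR-expressing HEK293 cells for 18 hours, loaded them with calcium dye for an hour at 37 C, added test compounds, and recorded fluorescence intensity kinetically for three minutes.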

[3] = target: KiSS-1 receptor (Homo sapiens) (UniProt Q969F8); assay: Human kisspeptin (KISS1R) small molecule agonists, calcium flux assay in KISS1R-HEK293 cells (AID 1920064; active = well fitted activation curve with a large enough effect in the repeat runs)
Sequence of KiSS-1 receptor (Homo sapiens) (Q969F8 whole entry, looked up): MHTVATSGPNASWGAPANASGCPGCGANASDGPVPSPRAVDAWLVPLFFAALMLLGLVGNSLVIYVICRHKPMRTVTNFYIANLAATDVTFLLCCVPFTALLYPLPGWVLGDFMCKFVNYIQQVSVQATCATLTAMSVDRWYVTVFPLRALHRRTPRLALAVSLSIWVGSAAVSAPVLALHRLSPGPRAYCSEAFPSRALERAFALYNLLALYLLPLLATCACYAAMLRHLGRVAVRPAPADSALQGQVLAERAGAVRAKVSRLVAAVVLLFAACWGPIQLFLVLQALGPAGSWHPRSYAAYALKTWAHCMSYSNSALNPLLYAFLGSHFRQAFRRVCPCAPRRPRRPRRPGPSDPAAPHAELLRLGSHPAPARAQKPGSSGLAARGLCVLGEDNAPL
In short: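 Kinetic calcium assay, 1 s sampling over 3 min at Ex/Em 480/540, in HEK293 cells engineered with human KISS1R; compounds delivered in DMSO after 1 h dye loading.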

[4] = G protein-coupled receptor (GPCR) small molecule agonists, calcium flux assay: HEK293 wild type cell line counter screen (AID 1920065)
In short: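 Calcium-sensitive dye, loaded 1 h at 37 C into cells cultured 18 h, reports compound-evoked calcium release as fluorescence (Ex/Em 480/540), measured over 3 min. Agonist mode; 15-point titrations, triplicate.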

[5] = p53 small molecule agonists, cell-based qHTS assay with human liver microsomes (AID 1963577)
In short: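 p53RE-bla cells, 4,000/well, compound added after 5 h, with human liver microsomes 0.5 mg/mL and NADPH 0.5 mg/mL final; 16 h at 37 C, then LiveBLAzer 2 h RT, fluorescence.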

[6] = p53 small molecule agonists, cell-based qHTS assay with rat liver microsomes: qHTS cell viability counter screen (AID 1963580); also: nearly all actives have a fitted effect of over 45% in size
In short: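 Intracellular ATP, by CellTiter-Glo luminescence, defines viability. HCT-116 p53RE-bla cells, 4,000 per well, were compound-treated in the presence of rat liver microsomes and NADPH for 16 h at 37 C.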

[7] = p53 small molecule agonists, cell-based qHTS assay (AID 1963582; active = well fitted activation curve with a large enough effect in the signal ratio in the repeat runs, not every such curve was filed as active; the % refers to the signal ratio)
In short: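 In this cell-based concentration-response screen, a p53 response element drives beta-lactamase; cells received DMSO-borne compounds after 5 h culture and were incubated a further 16 h before FRET substrate development.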

[8] = target: 5-hydroxytryptamine receptor 2A (Homo sapiens) (UniProt P28223); assay: 5-hydroxytryptamine receptor 2A (HTR2A) small molecule antagonists, cell-based qHTS assay (AID 1963586); also: nearly all actives have a fitted effect of over 45% in size
Sequence of 5-hydroxytryptamine receptor 2A (Homo sapiens) (P28223 whole entry, looked up): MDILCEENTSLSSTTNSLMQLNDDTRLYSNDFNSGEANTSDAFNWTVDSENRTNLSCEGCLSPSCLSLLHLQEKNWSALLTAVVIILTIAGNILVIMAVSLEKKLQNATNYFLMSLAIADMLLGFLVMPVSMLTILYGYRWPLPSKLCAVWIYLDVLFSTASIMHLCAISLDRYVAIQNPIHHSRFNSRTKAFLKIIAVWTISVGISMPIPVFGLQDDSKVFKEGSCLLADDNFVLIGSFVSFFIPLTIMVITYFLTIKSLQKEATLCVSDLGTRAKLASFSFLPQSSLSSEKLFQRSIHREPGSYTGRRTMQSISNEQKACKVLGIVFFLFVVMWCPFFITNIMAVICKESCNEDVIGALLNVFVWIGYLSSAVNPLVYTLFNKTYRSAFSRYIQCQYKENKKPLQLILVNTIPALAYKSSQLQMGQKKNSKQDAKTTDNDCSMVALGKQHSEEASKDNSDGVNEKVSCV
In short: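 Antagonist-mode intracellular calcium assay: DOI (4 nM) added after 5 min compound pre-incubation at room temperature to dye-loaded HTR2A-CHO cells. Fluorescence followed for 3 min, sampled every second.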

[9] = target: 5-hydroxytryptamine receptor 2A (Homo sapiens) (UniProt P28223); assay: 5-hydroxytryptamine receptor 2A (HTR2A) small molecule agonists, cell-based qHTS assay (AID 1963587); also: nearly all actives have a fitted effect of over 30% in size
In short: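 Kinetic calcium-flux fluorescence (2 min, 1 sec intervals) after compound addition in agonist mode. HTR2A-CHO cells were cultured 18 h, then dye-loaded 1 h at 37 C.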

[10] = target: Muscarinic acetylcholine receptor M1 (Homo sapiens) (UniProt P11229); assay: Cholinergic receptor muscarinic 1 (CHRM1) small molecule antagonists, cell-based qHTS assay (AID 1963588); also: nearly all actives have a fitted effect of over 40% in size
Sequence of Muscarinic acetylcholine receptor M1 (Homo sapiens) (P11229 whole entry, looked up): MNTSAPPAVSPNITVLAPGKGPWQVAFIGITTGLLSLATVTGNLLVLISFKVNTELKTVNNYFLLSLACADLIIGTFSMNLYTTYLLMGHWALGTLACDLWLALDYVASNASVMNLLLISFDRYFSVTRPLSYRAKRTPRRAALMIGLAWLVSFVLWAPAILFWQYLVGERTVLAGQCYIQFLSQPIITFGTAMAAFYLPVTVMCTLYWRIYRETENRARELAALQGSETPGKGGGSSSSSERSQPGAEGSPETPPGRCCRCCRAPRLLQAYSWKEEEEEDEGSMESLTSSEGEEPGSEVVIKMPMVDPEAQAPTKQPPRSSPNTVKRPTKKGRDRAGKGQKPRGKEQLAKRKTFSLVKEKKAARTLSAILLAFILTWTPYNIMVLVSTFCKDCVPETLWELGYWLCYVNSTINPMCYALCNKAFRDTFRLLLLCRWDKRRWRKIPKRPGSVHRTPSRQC
In short: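 CHRM1-CHO calcium-flux assay, antagonist mode. Cells were seeded 18 h, dye-loaded 1 h at 37 C and given compound for 5 min at RT, then acetylcholine was added at 50nM. FDSS fluorescence was read 3 min; 15 concentrations, three runs.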

[11] = cAMP Responsive Elements (CRE) small molecule agonists, cell-based qHTS assay (AID 1963590)
In short: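 A CRE-responsive beta-lactamase reporter in HEK 293T cells was used. Treatment ran 3 h at 37 C; detection used LiveBLAzer B/G FRET substrate for 2 h at room temperature.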

[12] = cAMP Responsive Elements (CRE) small molecule antagonists, cell-based qHTS assay (AID 1963591; active = well fitted inhibition curve with a large enough effect in the signal ratio in the repeat runs, not every such curve was filed as active; the % refers to the signal ratio)
In short: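 HEK293T cells carrying a CRE-driven beta-lactamase reporter receive compound and NKH477 (0.25 uM final) for 3 h. Fluorescence from LiveBLAzer B/G FRET substrate is read after 2 h at room temperature.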

[13] = target: Beta-2 adrenergic receptor (Homo sapiens) (UniProt P07550); assay: Adrenergic beta2 receptor (ADRB2) small molecule antagonists, cell-based qHTS assay (AID 1963592); also: series mostly up to about 92 µM; nearly all actives have a fitted effect of over 50% in size
Sequence of Beta-2 adrenergic receptor (Homo sapiens) (P07550 whole entry, looked up): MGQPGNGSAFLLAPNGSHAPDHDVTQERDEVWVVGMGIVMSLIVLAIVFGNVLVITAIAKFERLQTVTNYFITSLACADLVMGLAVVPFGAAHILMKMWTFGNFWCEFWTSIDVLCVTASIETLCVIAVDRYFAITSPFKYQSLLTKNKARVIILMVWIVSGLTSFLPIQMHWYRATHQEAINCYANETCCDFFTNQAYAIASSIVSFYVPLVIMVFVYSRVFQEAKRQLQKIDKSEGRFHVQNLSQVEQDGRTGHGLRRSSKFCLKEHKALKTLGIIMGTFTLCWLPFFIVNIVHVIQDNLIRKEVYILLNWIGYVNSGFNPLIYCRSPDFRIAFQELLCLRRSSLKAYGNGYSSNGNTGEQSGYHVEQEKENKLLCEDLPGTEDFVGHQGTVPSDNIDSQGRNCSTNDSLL
In short: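 Cells (CHO, stable ADRB2 overexpression) incubated 18-20hr at 37C; compounds added from DMSO; agonist mix (1nM isoproterenol, 100uM IBMX, 25uM Ro-20-1724) added; 0.5hr RT; d2-cAMP and anti-cAMP-cryptate added; 1hr RT; 665/615 nm read.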

[14] = target: Beta-2 adrenergic receptor (Homo sapiens) (UniProt P07550); assay: Adrenergic beta2 receptor (ADRB2) small molecule agonists, cell-based qHTS assay (AID 1963593);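 also: CHO cells stably overexpressing human ADRB2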
In short: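 CHO cells stably over-expressing ADRB2 were plated overnight at 37C, then dosed with compounds plus a stimulation mix containing 100uM IBMX and 25uM Ro-20-1724 for 0.5hr at room temperature. cAMP was measured by HTRF competition, 1hr.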

[15] = target: D(2) dopamine receptor (Homo sapiens) (UniProt P14416); assay: Dopamine D2 receptor (DRD2) small molecule agonists, cell-based qHTS assay (AID 1963594); also: nearly all actives have a fitted effect of over 35% in size
Sequence of D(2) dopamine receptor (Homo sapiens) (P14416 whole entry, looked up): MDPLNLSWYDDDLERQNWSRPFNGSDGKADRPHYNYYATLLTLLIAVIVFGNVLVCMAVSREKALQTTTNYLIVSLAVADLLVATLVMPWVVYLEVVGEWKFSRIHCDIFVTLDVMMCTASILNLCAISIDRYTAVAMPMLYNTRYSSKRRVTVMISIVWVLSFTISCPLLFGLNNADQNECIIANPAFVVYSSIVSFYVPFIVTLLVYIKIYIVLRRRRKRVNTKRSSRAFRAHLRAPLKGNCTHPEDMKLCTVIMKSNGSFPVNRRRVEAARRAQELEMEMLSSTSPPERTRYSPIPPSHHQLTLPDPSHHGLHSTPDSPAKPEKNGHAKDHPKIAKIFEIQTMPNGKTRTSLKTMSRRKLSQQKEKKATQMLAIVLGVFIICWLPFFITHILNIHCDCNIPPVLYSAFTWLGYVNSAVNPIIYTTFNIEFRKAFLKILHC
In short: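 cAMP accumulation in DRD2-HEK293 cells measured by HTRF after 1 h detection; compounds added 10 min before NKH477 (200nM […]) forskolin-analogue stimulation, 30 min at room temperature, with Ro20-1724 present at 0.1 mM final.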

[16] = p53 small molecule agonists, cell-based qHTS assay with human liver microsomes: qHTS cell viability counter screen (AID 1963579); also: nearly all actives have a fitted effect of over 45% in size
In short: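 p53RE-bla cells, 4,000/well, dosed 5 hours after plating, with human liver microsomes (0.5 mg/mL final) plus NADPH (0.5 mg/mL final), 16 hours at 37 C. Viability read as CellTiter-Glo luminescence after 30 min at room temperature.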

[17] = p53 small molecule agonists, cell-based qHTS assay: qHTS cell viability counter screen (AID 1963581); also: nearly all actives have a fitted effect of over 45% in size
In short: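 Following 5 h attachment, HCT-116 p53RE-bla cells took up compound for 16 h at 37 C; the reporter was read with B/G FRET substrate (2 h RT), and viability then via CellTiter-Glo ATP luminescence.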

[18] = target: Muscarinic acetylcholine receptor M1 (Homo sapiens) (UniProt P11229); assay: Cholinergic receptor muscarinic 1 (CHRM1) small molecule agonists, cell-based qHTS assay (AID 1963589); also: nearly all actives have a fitted effect of over 35% in size
In short: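 Measures agonist-induced intracellular calcium rise. Stable human CHRM1 CHO line, 1 h dye load at 37 C, compounds from DMSO, kinetic fluorescence read.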

[19] = target: D(2) dopamine receptor (Homo sapiens) (UniProt P14416); assay: Dopamine D2 receptor (DRD2) small molecule antagonists, cell-based qHTS assay (AID 1963595; active = well fitted inhibition curve with a large enough effect in the signal ratio in the repeat runs, with a control signal flat; the % refers to the signal ratio)
In short: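 Human DRD2 antagonist qHTS measuring cAMP by HTRF. The cells are exposed to compound for 10 min, then to NKH477 (200 nM) and quinpirole (12 nM) for 30 min at RT, with Ro20-1724 (0.1 mM) present throughout.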

[20] = p53 small molecule agonists, cell-based qHTS assay with rat liver microsomes (AID 1963578)
In short: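 p53RE-bla cells, 4,000/well, pre-incubated 5 h, then given compounds plus rat liver microsomes (0.5 mg/mL final) and NADPH (0.5 mg/mL final). Incubation 16 h at 37 C; beta-lactamase reporter read by LiveBLAzer fluorescence after 2 h at room temperature.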
% is scaled to controls: 0 for no effect and ±100 for the full control effect.

Clc1ccccc1-c1nc(-c2ccncc2)no1
inactive: Potency [2] | Potency [3] | Potency [4] | Potency [5] | Potency [6] | Potency [7] | Potency [8] | Potency [9] | Potency [10] | Potency [11] | Potency [12] | Potency [13] | Potency [14] | Potency [15]
active: Potency [1] 2.11 µM

CCCCC(CC)COC(C)=O (stereo not drawn)
inactive: Potency [1] | Potency [2] | Potency [3] | Potency [4] | Potency [16] | Potency [6] | Potency [17] | Potency [10] | Potency [18] | Potency [11] | Potency [12] | Potency [13] | Potency [14] | Potency [15] | Potency [19]

O=C(Nc1ccc([N+](=O)[O-])cc1Cl)c1cc(Cl)ccc1O
inactive: Potency [2] | Potency [3] | Potency [5] | Potency [20] | Potency [16] | Potency [6] | activity, negative = inhibition [10] -9.19% [at 12.6 µM] | activity change, negative = inhibition [13] -7.38% [at 19 µM] | Potency [15]
active: Potency [1] 34.4 µM and 41.1 nM

Nc1ccc(O)cc1
active: Potency [1] 28.4 µM
inactive: Potency [2] | Potency [3] | Potency [4] | Potency [16] | Potency [6] | Potency [17] | Potency [9] | Potency [10] | Potency [18] | Potency [13] | Potency [14] | Potency [15] | Potency [19]

COc1ccc2cccc(CCNC(C)=O)c2c1
inactive: Potency [1] | Potency [2] | Potency [3] | Potency [4] | Potency [5] | Potency [20] | Potency [16] | Potency [6] | Potency [17] | Potency [8] | Potency [9] | Potency [10] | Potency [18] | Potency [11] | Potency [12] | Potency [13] | Potency [14] | Potency [15] | Potency [19]

CC(C)C(=O)OCCOc1ccccc1
inactive: Potency [1] | Potency [2] | Potency [3] | Potency [4] | Potency [5] | Potency [20] | Potency [16] | Potency [6] | Potency [17] | Potency [8] | Potency [9] | Potency [10] | Potency [18] | Potency [11] | Potency [13] | Potency [14] | Potency [15] | Potency [19]

CO[C@@]1(NC(=O)CSC[C@@H](N)C(=O)O)C(=O)N2C(C(=O)O)=C(CSc3nnnn3C)CS[C@@H]21
inactive: Potency [1] | Potency [2] | Potency [3] | Potency [5] | Potency [20] | Potency [16] | Potency [6] | Potency [17] | Potency [7] | Potency [8] | Potency [9] | Potency [10] | Potency [18] | Potency [11] | Potency [12] | Potency [13] | Potency [14] | Potency [15] | Potency [19]

C=CCOCC(O)CO (stereo not drawn)
inactive: Potency [1] | Potency [2] | Potency [3] | Potency [4] | Potency [20] | Potency [16] | Potency [6] | Potency [17] | Potency [8] | Potency [9] | Potency [10] | Potency [18] | Potency [11] | Potency [12] | Potency [13] | Potency [14] | Potency [15] | Potency [19]
